According to PubChem BioAssay (NCATS):
Records with an inconclusive call do not appear. The source made the active and inactive calls. Calls follow the shape of the dose curve; as a rule, active = well fitted cell-killing curve with a large enough effect; inconclusive = small, poorly fitted or top-dose-only effect, or effect the other way; inactive = flat fitted curve, though single readings scatter.

What was measured:
Experiment in all cases: Primary qHTS to identify gynecologic anti-cancer compounds using libraries of approved drugs and bioactive compounds (AID 1345084); also: nearly all actives have a fitted effect of over 55% in size
C33A = settings: Gynecologic cancer cell panel viability, ATPlite luminescence, 48 h; series mostly up to 57.5 µM
Method in brief: (§1)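 Cell viability after 48 h drug treatment, ATPlite luminescence readout; five doses.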

CAOV3 = settings: Gynecologic cancer cell panel viability, ATPlite luminescence, 48 h; series mostly up to 57.5 µM
Method in brief: as §1

CASKI = settings: Gynecologic cancer cell panel viability, ATPlite luminescence, 48 h; series mostly up to 57.5 µM
Method in brief: as §1

Es-2 = settings: Gynecologic cancer cell panel viability, ATPlite luminescence, 48 h; series mostly up to 57.5 µM
Method in brief: as §1

HeLa = settings: Gynecologic cancer cell panel viability, ATPlite luminescence, 48 h; series mostly up to 57.5 µM
Method in brief: as §1

Hek293T = settings: Gynecologic cancer cell panel viability, ATPlite luminescence, 48 h, control line for the selectivity index; series mostly up to 57.5 µM
Method in brief: as §1

JEG-3 = settings: Gynecologic cancer cell panel viability, ATPlite luminescence, 48 h; series mostly up to 57.5 µM
Method in brief: as §1

OV90 = settings: Gynecologic cancer cell panel viability, ATPlite luminescence, 48 h; series mostly up to 57.5 µM
Method in brief: as §1

PA-1 = settings: Gynecologic cancer cell panel viability, ATPlite luminescence, 48 h; series mostly up to 57.5 µM
Method in brief: as §1

SKOV3 = settings: Gynecologic cancer cell panel viability, ATPlite luminescence, 48 h; series mostly up to 57.5 µM
Method in brief: as §1

Tov-21-G = settings: Gynecologic cancer cell panel viability, ATPlite luminescence, 48 h; series mostly up to 57.5 µM
Method in brief: as §1

Tov112D = settings: Gynecologic cancer cell panel viability, ATPlite luminescence, 48 h; series mostly up to 57.5 µM
Method in brief: as §1
% is scaled to controls: 0 for no effect and ±100 for the full control effect.

Cc1ccc(F)cc1C(=O)Nc1ccc(C(=O)N2Cc3cccn3Cc3ccccc32)c(Cl)c1
inactive: Potency (C33A) | Potency (CAOV3) | Potency (CASKI) | Potency (Es-2) | Potency (HeLa) | Potency (Hek293T) | Potency (JEG-3) | Potency (OV90) | Potency (PA-1) | Potency (SKOV3) | Potency (Tov-21-G) | Potency (Tov112D)

COc1cc(O)c2c(c1)C1=C[C@H](O)[C@@H](O)C[C@]1(C)OC2=O
inactive: Potency (C33A) | Potency (CAOV3) | Potency (CASKI) | Potency (Es-2) | Potency (HeLa) | Potency (Hek293T) | Potency (JEG-3) | Potency (OV90) | Potency (PA-1) | Potency (SKOV3) | Potency (Tov-21-G) | Potency (Tov112D)

C[C@H](NC(c1cccc2[nH]c(=O)c(=O)[nH]c12)P(=O)(O)O)c1ccc(Br)cc1 (stereo partly specified)
inactive: Potency (C33A) | Potency (CAOV3) | Potency (CASKI) | Potency (Es-2) | Potency (HeLa) | Potency (Hek293T) | Potency (JEG-3) | Potency (OV90) | Potency (PA-1) | Potency (SKOV3) | Potency (Tov-21-G) | Potency (Tov112D)

C=C1[C@H](OC(C)=O)[C@H]2[C@@H](OC(C)=O)[C@](C)(OC(C)=O)C[C@]2(OC(C)=O)C(=O)[C@H](C)/C=C/C(C)(C)C(=O)[C@H](OC(=O)C(C)CC)[C@H]1OC(C)=O (stereo partly specified)
inactive: Potency (C33A) | Potency (CAOV3) | Potency (CASKI) | Potency (Es-2) | Potency (HeLa) | Potency (Hek293T) | Potency (JEG-3) | Potency (OV90) | Potency (PA-1) | Potency (SKOV3) | Potency (Tov-21-G) | Potency (Tov112D)

O=C(CO)[C@@H](O)[C@H](O[C@@H]1O[C@H](CO)[C@H](O)[C@H](O)[C@H]1O)[C@H](O)CO
inactive: Potency (C33A) | Potency (CAOV3) | Potency (CASKI) | Potency (Es-2) | Potency (HeLa) | Potency (Hek293T) | Potency (JEG-3) | Potency (OV90) | Potency (PA-1) | Potency (SKOV3) | Potency (Tov-21-G) | Potency (Tov112D)

O=C(Nc1ccn[nH]1)c1c(F)cccc1F
inactive: Potency (C33A) | Potency (CAOV3) | Potency (CASKI) | Potency (Es-2) | Potency (HeLa) | Potency (Hek293T) | Potency (JEG-3) | Potency (OV90) | Potency (PA-1) | Potency (SKOV3) | Potency (Tov-21-G) | Potency (Tov112D)

C[C@H](N)C(=O)N[C@@H](Cc1ccc(O)cc1)C(=O)N1CCC[C@H]1C(=O)NCC(=O)N[C@@H](CCCCN)C(=O)N[C@@H](Cc1ccccc1)C(N)=O
inactive: activity change, negative = cytotoxicity (C33A) 10.6% [at 11.6 µM] | activity change, negative = cytotoxicity (CAOV3) 7.8% [at 11.6 µM] | activity change, negative = cytotoxicity (CASKI) 6.63% [at 11.6 µM] | activity change, negative = cytotoxicity (Es-2) 2.05% [at 11.6 µM] | activity change, negative = cytotoxicity (HeLa) 3.06% [at 11.6 µM] | activity change, negative = cytotoxicity (Hek293T) 13% [at 11.6 µM] | activity change, negative = cytotoxicity (JEG-3) 1.3% [at 11.6 µM] | activity change, negative = cytotoxicity (OV90) 1.27% [at 11.6 µM] | activity change, negative = cytotoxicity (PA-1) 3.5% [at 11.6 µM] | activity change, negative = cytotoxicity (SKOV3) 32.3% [at 11.6 µM] | activity change, negative = cytotoxicity (Tov-21-G) 1.95% [at 11.6 µM] | activity change, negative = cytotoxicity (Tov112D) 5.22% [at 11.6 µM]

C[C@@H]1CC[C@@]2(OC1)O[C@H]1C[C@H]3[C@@H]4CC=C5C[C@@H](O)CC[C@]5(C)[C@H]4CC[C@]3(C)[C@H]1[C@@H]2C
inactive: Potency (C33A) | Potency (CAOV3) | Potency (CASKI) | Potency (Es-2) | Potency (HeLa) | Potency (Hek293T) | Potency (JEG-3) | Potency (OV90) | Potency (PA-1) | Potency (SKOV3) | Potency (Tov-21-G) | Potency (Tov112D)

CC(O)CO[C@@H]1O[C@H](CO)[C@@H](O)[C@H](O)[C@H]1O (stereo partly specified)
inactive: Potency (C33A) | Potency (CAOV3) | Potency (CASKI) | Potency (Es-2) | Potency (HeLa) | Potency (Hek293T) | Potency (JEG-3) | Potency (OV90) | Potency (PA-1) | Potency (SKOV3) | Potency (Tov-21-G) | Potency (Tov112D)

CCOCCn1nc(CC)c2nc(N3CCC(C(=O)O)CC3)nc(Nc3cc(C)ccn3)c21
inactive: Potency (C33A) | Potency (CAOV3) | Potency (CASKI) | Potency (Es-2) | Potency (HeLa) | Potency (Hek293T) | Potency (JEG-3) | Potency (OV90) | Potency (PA-1) | Potency (SKOV3) | Potency (Tov-21-G) | Potency (Tov112D)

C[C@@H]1C[C@@H](O)[C@@]23CO[C@@H](O)[C@@H]2CCC[C@@H]3[C@@]12C[C@@H](c1ccoc1)OC2=O
inactive: Potency (C33A) | Potency (CAOV3) | Potency (CASKI) | Potency (Es-2) | Potency (HeLa) | Potency (Hek293T) | Potency (JEG-3) | Potency (OV90) | Potency (PA-1) | Potency (SKOV3) | Potency (Tov-21-G) | Potency (Tov112D)

C=C1C[C@]23C[C@H]1[C@@H](O)C[C@H]2[C@@]12C=C[C@H](O)[C@@](C)(C(=O)O1)[C@H]2[C@@H]3C(=O)O
inactive: Potency (C33A) | Potency (CAOV3) | Potency (CASKI) | Potency (Es-2) | Potency (HeLa) | Potency (Hek293T) | Potency (JEG-3) | Potency (OV90) | Potency (PA-1) | Potency (SKOV3) | Potency (Tov-21-G) | Potency (Tov112D)

CC1(c2nc3c(C(N)=O)cccc3[nH]2)CCCN1 (stereo unspecified)
inactive: Potency (C33A) | Potency (CAOV3) | Potency (CASKI) | Potency (Es-2) | Potency (HeLa) | Potency (Hek293T) | Potency (JEG-3) | Potency (OV90) | Potency (PA-1) | Potency (SKOV3) | Potency (Tov-21-G) | Potency (Tov112D)
